SMILES strings stand for the structures. About 8,600 (12%) of roughly 69,000 compounds showed an effect of 50% or more. The full list was thinned out, with strong results kept by preference.

In this assay the test system is Plasmodium berghei. The experiment in a line: Screen against P. berghei liver stage (PbLuc), transformed with Luciferase, at 10uM. Conditions: tested at 10 uM. It is filed as functional, HepG2.
With `CC(C(=O)NCCCN1CCOCC1)n1cncn1` (centres undefined), the INHIBITION was -22.9%.
Under `COc1ccc(CN2CCC3(CCCN(c4ncc(F)cn4)C3)C2)cc1` (centres undefined) stands 74.2%; under `COCCN1CCC2(CCCN(c3ncc(F)cn3)C2)C1` (centres undefined), 24.9%; under `c1ccc(N2CCCC3(CCN(Cc4nccs4)C3)C2)nc1` (centres undefined), 29.1%.
Turning to `CCCS(=O)(=O)N1CCC2(CCCN(c3ncc(F)cn3)C2)C1` (centres undefined), the INHIBITION came to 41%.
As to `Fc1cnc(N2CCCC3(CCN(Cc4nccs4)C3)C2)nc1` (centres undefined), the INHIBITION came out at 55.5%.
Turning to `Fc1cnc(N2CCCC3(CCN(Cc4ccoc4)C3)C2)nc1` (centres undefined), the INHIBITION turned out to be 40.4%.
As to `c1csc(CN2CCC3(CCCN(c4nncs4)C3)C2)n1` (centres undefined), the INHIBITION is recorded as -79.8%.
With `Fc1cnc(N2CCCC3(CCN(Cc4cccs4)C3)C2)nc1` (centres undefined), the INHIBITION worked out at 57.9%.
On to `Fc1cnc(N2CCCC3(CCN(Cc4ccco4)C3)C2)nc1` (centres undefined), for which the INHIBITION is listed as -3.88%.
In the case of `CCS(=O)(=O)N1CCC2(CCCN(c3ncc(F)cn3)C2)C1` (centres undefined), the INHIBITION was 55.5%.
Consider `c1cnc(N2CCCC3(CCN(Cc4cccs4)C3)C2)nc1` (centres undefined), for which the INHIBITION is listed as -20.8%.
The same measure for `CS(=O)(=O)N1CCC2(CCCN(c3ncc(F)cn3)C2)C1` (centres undefined): 28.2%; for `O=C(NCc1nnc2n1CCCCC2)N1CCc2ccccc2C1`: 41.2%.
Under `O=C1N(C2CCOCC2)CCCC12CCN(c1ncccc1Cl)C2` (centres undefined) stands 12%; under `Cc1nn(C)cc1-c1ccnc(N(C)Cc2ccon2)n1`, 49.6%; under `C=C/C=c1\c(=C/C)oc2c(NCc3ccccc3)nc(CC)nc12`, 22.5%.
Consider `Cc1nccn1CCC1CCN(C(=O)C2CC3(CCNCC3)CN2)CC1` (centres undefined), for which the INHIBITION is reported as 33.9%.
For the compound `CC(C)c1noc(OCc2cccc(C#N)c2)n1`, the INHIBITION is reported as 46.1%.
On to `NC(=O)C1CCN(C(=O)NC2CCc3cc(F)ccc32)CC1` (centres undefined), for which the INHIBITION amounted to 17%.
Take `COCCn1ccc2c(C(=O)O)cccc21`: the INHIBITION is recorded as 17.7%.
The same measure for `O=C(Nc1cnc2n1CCCC2)C1CCNCC1`: 18.7%; for `Cn1cccc1C(=O)N1C[C@@H](OCc2ccncc2)[C@@H]2OCCC[C@@H]21`: 42.5%.
Regarding `Cc1noc(C2CCC3(CCN(C(=O)C4CCOCC4)CC3)O2)n1` (centres undefined), the INHIBITION amounted to 32.2%.
For `COC(=O)C1Cc2nc[nH]c2CN1Cc1ccc(Sc2ncccn2)o1` (centres undefined), the INHIBITION was 35.7%.
As to `O=C(c1cnn2c1OCCC2)N1CCC2(CC1)OCCO2`, the INHIBITION is given as -14.2%.
With `CN1CCC(NC(=O)Cc2csc(C(C)(C)C)n2)CC1`, the INHIBITION is reported as 47.2%.
Consider `Cc1cc(CN(C2CC2)C(C)C(C)C)on1` (centres undefined), for which the INHIBITION was found to be -21.8%.
As for `COc1ccc(C)cc1-n1c(COC(C)C)n[nH]c1=O`, the INHIBITION was 72.3%.
The same measure for `N#CCSCCCN1CCCC(C(=O)N2CCCCCC2)C1` (centres undefined): 35.5%.
Turning to `CN1CCc2c(C#N)c(NCCCO)n3cnnc3c2C1`, the INHIBITION was 32.5%.
Turning to `Cc1ccccc1CNC(=O)Cn1nc(-c2ccc(F)cc2)oc1=O`, the INHIBITION was 50.15%.
Consider `CN(Cc1ccc(F)cc1)C(=O)Cn1nc(-c2ccc(F)cc2)oc1=O`, for which the INHIBITION came to 1.58%.
With `CC(NC(=O)c1ccc(Cl)cc1)c1nnc(SCC(N)=O)n1C` (centres undefined), the INHIBITION was determined as 12.315%.
On to `CCc1noc(CCCC(=O)N2CCCC(c3ccn[nH]3)C2)n1` (centres undefined), for which the INHIBITION was 42.8%.
The same measure for `CC(C)c1nnc2n1CCN(C(=O)c1cc3cc(F)ccc3[nH]1)C2`: 45.7%; for `CCN(CC)C(=O)c1ccc(CNc2cncc(-n3cccn3)n2)cc1`: 29.4%; for `O=c1c2ccccc2ncn1Cc1cc(C2CC2)[nH]n1`: 18.5%.
Take `N#CC1(c2ccccc2)CCN(C(=O)C2CCCN(C(N)=O)C2)CC1` (centres undefined): the INHIBITION is given as 30.5%.
On to `COCCn1cncc1Cn1ncc2ccccc2c1=O`, for which the INHIBITION is listed as 13%.
Under `CC(C)CN1C(=O)CO[C@@H]2CN(C(=O)CC(F)(F)F)C[C@H]21` stands 54.1%; under `CC(C)CN1C(=O)CO[C@@H]2CN(C(=O)NC(C)C)C[C@H]21`, 70.4%; under `CC(C)CN1C(=O)CO[C@@H]2CN(C(=O)C3CCOCC3)C[C@H]21`, 11.3%.
Turning to `O=C(NCC(O)Cc1ccccc1)c1ccc2[nH]c(=O)[nH]c2c1` (centres undefined), the INHIBITION was determined as 43.9%.
With `CC(=O)N1CCCC1c1nccnc1Nc1cccc(C)n1` (centres undefined), the INHIBITION is listed as 39.2%.
For the compound `Cc1nn(C(C)C)c(C)c1NC(=O)c1cccnc1`, the INHIBITION came out at 7.18%.
In the case of `O=C(CSCC1CC1)N1CCC2(CCCN(C3CCOCC3)C2=O)C1` (centres undefined), the INHIBITION is given as 1.48%.
With `CCC1CCCCN1C(=O)CCn1cnc2sccc2c1=O` (centres undefined), the INHIBITION amounted to 25.4%.
The same measure for `Cc1cnn(C2CN(CCOc3ccccc3C#N)C2)c1`: 58.8%.
Take `OCCN1CCC(c2cncc(-c3cccc(Cl)c3)n2)CC1`: the INHIBITION was 23.2%.
Regarding `O=C([C@@H]1Cc2[nH]cnc2CN1Cc1cc2ccccc2o1)N1CCCC1`, the INHIBITION stood at -67.6%.
For the compound `CCC(CC)C(O)CNC(=O)Nc1cc(C)nn1C` (centres undefined), the INHIBITION is reported as 11.6%.
On to `CCOC(=O)[C@]12CCCN(Cc3cccs3)C[C@H]1CN(CC(C)C)C2`, for which the INHIBITION was determined as 60.3%.
Regarding `Cc1cnc(NC(=O)CSC2CCc3ccccc3NC2=O)s1` (centres undefined), the INHIBITION is 54.6%.
As to `O=C1CCC2(CCOC2)CN1Cc1ccc2nsnc2c1` (centres undefined), the INHIBITION is on record as 16.8%.
Under `CN(C)C(CNC(=O)CCNC(=O)OCC(F)(F)F)c1ccsc1` (centres undefined) stands 61.9%.
For `Cn1cc(NC(=O)c2cc3c(s2)CCCC3)cn1`, the INHIBITION is given as -179%.
For the compound `CC[C@H](C)[C@@H](CO)NC(C)Cc1ccc(F)cc1` (some centres undefined), the INHIBITION was 8.24%.
Consider `CC(C)(C)CC(=O)NCCCn1cncn1`, for which the INHIBITION was 40.6%.
Take `O=C(CCN1CCCC1=O)Nc1cnn(-c2ccccc2Cl)c1`: the INHIBITION amounted to -46.4%.
With `CC(C)CN1C(=O)CO[C@@H]2CN(C(=O)N(C)C)C[C@H]21`, the INHIBITION turned out to be 29%.
Under `Cc1nn(C)cc1CN(C)c1nccc(-c2cn(C)nc2C)n1` stands 28%.
Under `O=C(c1ccc(S(=O)(=O)NCCc2ccccn2)cc1)N1CCCC1` stands 30.3%; under `Cc1cc(C)n(CC(=O)N2CCC(c3cc4cccnc4[nH]3)CC2)n1`, 1.62%.
Consider `O=C1CCC2(CCOC2)CN1CCCOc1cccnc1` (centres undefined), for which the INHIBITION was -0.897%.
For `NC(=O)C(c1ccc(F)cc1)N1CCN(CCO)CC1` (centres undefined), the INHIBITION is 56.9%.
As to `Cn1cccc1C(=O)NCc1ccnc(C2CCCOC2)n1` (centres undefined), the INHIBITION was 39.8%.
For the compound `COCCC1(C(=O)O)CCCN(Cc2cc3c(cc2C)OCO3)C1` (centres undefined), the INHIBITION was determined as 57.2%.
The same measure for `CCCc1nc(NCC(=O)N2CCOCC2)c2c(n1)c(C)nn2CC`: 45.8%; for `Cn1ncc2c1C(COCC1CC1)N(C(=O)c1ccncn1)CC2` (centres undefined): 47.4%; for `CC(C)n1ccc2cc(C(=O)Nc3nc[nH]n3)ccc21`: -22.4%.
Turning to `O=C1CC(NCc2ncc[nH]2)CN1CCc1cccc(Cl)c1` (centres undefined), the INHIBITION is recorded as 39.9%.
In the case of `CN1CCN(C(=O)c2ncn3c2CN(C)S(=O)(=O)c2ccccc2-3)CC1`, the INHIBITION was found to be -79.8%.
`Cc1nn(C)cc1-c1ccnc(N(C)Cc2cccs2)n1`: the INHIBITION is 35.5%.
Regarding `Cn1nccc1-c1cnc2n1CCNC21CCN(C(=O)C2(C)CC2)CC1`, the INHIBITION is given as 13.1%.
On to `CCn1ccnc1CN1CCN(CCC(=O)NC2CCCCC2)CC1`, for which the INHIBITION is given as -1.65%.
As to `CC(C)CN1CCCC(c2nc(O)c3cc(F)ccc3n2)C1` (centres undefined), the INHIBITION was 20.1%.
In the case of `CCOC1Sc2nnc(C)n2N=C1c1ccc(Br)cc1` (centres undefined), the INHIBITION came out at 18.2%.
In the case of `O=C1CC(NCc2ccncc2)CN1CCc1cccc(Cl)c1` (centres undefined), the INHIBITION is 44.8%.
With `COC(=O)c1sccc1S(=O)(=O)N1CCC(Oc2cccnn2)CC1`, the INHIBITION is listed as 21.6%.
In the case of `COc1ccc(C(=O)N2CCCC(C)C2)cc1F` (centres undefined), the INHIBITION was 28.5%.
The same measure for `CO[C@H]1CCN(Cc2c(C)noc2C)[C@@H]2CN(Cc3cccnc3)C[C@H]12`: 28.5%; for `O=C(CSc1nnc(N2CCNCC2)s1)Nc1ccccc1`: 59.2%.
As to `CC(O)CN1CCc2onc(-c3ccccc3F)c2C1` (centres undefined), the INHIBITION is reported as -10.9%.
Take `CCc1nc(CN2CCC(C(=O)N(C)C)CC2)cs1`: the INHIBITION came out at 11.8%.
Under `CC(C)c1cc(C(=O)N2CCCC(c3cc(=O)nc4n3CCC4)C2)no1` (centres undefined) stands 18.4%; under `CN1CC2(CCN(C(=O)c3cccnc3)CC2)c2cccc(F)c21`, 31.5%.
The same measure for `COc1cccc(C(=O)C2CCCN(c3cc(C#N)ccn3)C2)c1` (centres undefined): 59.4%.
With `Cc1cnn(C2CN(CCOc3cccc(C#N)c3)C2)c1`, the INHIBITION is 69.9%.
Take `O=C(c1ccc(=O)[nH]n1)N1CCNCC1c1ccccc1` (centres undefined): the INHIBITION is reported as 8.12%.
In the case of `CCc1nc(CCNC(=O)C2CC2)sc1C`, the INHIBITION was 2.69%.
Turning to `Cc1ncsc1CN1C[C@@H]2COC[C@]2(C(=O)NC(C)C)C1`, the INHIBITION is on record as 18.6%.
As to `CCc1nc(CCNC(=O)C2CCOC2)sc1C` (centres undefined), the INHIBITION was 56.8%.
The same measure for `COc1ccc(CC(=O)N2Cc3nccn3CC(CN(C)C)C2)cc1` (centres undefined): 6.72%; for `Cn1ccnc1-c1cccc(NC(=O)NCCCO)c1`: 10%.
On to `COCCN(C)CC(=O)N1CCCC2(CCC(=O)N(CC3CC3)C2)C1` (centres undefined), for which the INHIBITION came out at 29.4%.
As for `CC(NCC1(N(C)C)CCOCC1)c1ccc(Cl)cc1` (centres undefined), the INHIBITION turned out to be -2.025%.
Turning to `COc1cc(F)ccc1CC(=O)N1CC[C@H]2C(=O)NCCO[C@H]2C1`, the INHIBITION amounted to 52.1%.
Turning to `NC(=O)c1nc2c(s1)CCN(C(=O)Nc1ccccc1)CC2`, the INHIBITION is 40.5%.
As to `Cc1nn(C(=O)c2cccnc2)c(C)c1C`, the INHIBITION is 64.6%.
Consider `C=Cc1cccc(CN2C[C@@H]3CC[C@H]2CN(Cc2c(C)noc2C)C3)c1`, for which the INHIBITION was -19.2%.
For `CCOCC(=O)N1CCC(c2cc3ncccc3c(O)n2)CC1`, the INHIBITION is 0.301%.
`COC(=O)c1ccc(CCn2cnc(C#N)n2)cc1`: the INHIBITION came out at 13.8%.
In the case of `O=C(c1cc(F)ccc1O)N1CCN(C2CCOCC2)CC1`, the INHIBITION came to 3.84%.

The record behind these values is ChEMBL document CHEMBL4513216, “Probing the Open Global Health Chemical Diversity Library for Multistage-Active Starting Points for Next-Generation Antimalarials” (ACS Infect Dis, 2020).
